Assay outcomes from PubChem.
Hits are enriched below; roughly 6.9% of the tested compounds scored in any of these assays.
Vif-A3G inh: Vif-A3G binding inhibition; HeLa A3G-eYFP + Vif (tagged APOBEC3G with the HIV-1 protein that degrades it), YFP fluorescence, overnight; Q9HC16; 0.076% of 410,000 active; AID 602310; Potency, µM (highest dose often 46.1 µM), inactives show top-dose activity, negative = active, actives largely listed as inhibitors; further: potency means the concentration at half of the fitted maximal effect; on the % scale 0 is the no-effect control and ±100 the full control effect; nearly all actives have a fitted effect of over 60% in size
Target sequence (Q9HC16 whole entry, looked up): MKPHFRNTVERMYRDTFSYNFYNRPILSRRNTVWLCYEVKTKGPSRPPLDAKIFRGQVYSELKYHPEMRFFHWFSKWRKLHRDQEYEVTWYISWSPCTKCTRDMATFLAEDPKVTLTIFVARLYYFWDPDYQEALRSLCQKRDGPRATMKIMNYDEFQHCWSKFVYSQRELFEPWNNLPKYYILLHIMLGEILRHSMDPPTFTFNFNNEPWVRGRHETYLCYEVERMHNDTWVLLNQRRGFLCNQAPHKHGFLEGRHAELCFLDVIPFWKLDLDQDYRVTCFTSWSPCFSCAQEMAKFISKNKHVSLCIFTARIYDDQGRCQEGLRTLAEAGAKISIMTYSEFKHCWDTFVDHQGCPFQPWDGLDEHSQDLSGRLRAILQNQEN
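HeLa cells stably expressing Vif and C-terminally eYFP-tagged A3G, seeded overnight at 37 deg C, then exposed to compound by pintool overnight at 37 deg C. Rise in yellow fluorescence (Ex 488/Em 500-530, Acumen) marks blocked Vif-driven A3G degradation.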
MCF10A rerep: induces DNA re-replication in MCF 10a normal breast cells. MCF 10A DNA re-replication, Hoechst nuclear intensity, 48 h. Potency, µM (doses to about 46.1 µM), without a hit: at the highest dose activity, positive = re-replication, hits mostly activators. 2.9% of 350,000 active. AID 624296; further: potency means the concentration at half of the fitted maximal effect; % of control where 0% means no effect; nearly all actives have a fitted effect of over 50% in size
Vif-APOBEC3F blk: Vif-A3F binding inhibition; Potency, µM (series often up to 46.1 µM), inactives show at the highest dose activity, negative = active; 0.2% of 390,000 active; HeLa A3F-eYFP + Vif (tagged APOBEC3F with the HIV-1 protein that degrades it), YFP fluorescence increase; further: potency means the concentration at half of the fitted maximal effect; % of control where 0% means no effect; nearly all actives have a fitted effect of over 65% in size
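HeLa cells stably expressing Vif plus C-terminally eYFP-tagged A3F were seeded, incubated overnight at 37 deg C, dosed with compound, incubated overnight again at 37 deg C. Yellow fluorescence (Ex 488/Em 500-530) reported blocked Vif-mediated A3F-eYFP degradation.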
Giardia killer: Giardia lamblia killing | Giardia lamblia trophozoite viability | activity change, % at 7.66 µM, hits read low | 0.15% of 340,000 active; in the data active means activity change below about -80%; inconclusive means between about -30% and that limit;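 further: parasites exposed to compound for two days anaerobically before the ATP read; on the % scale 0 is the no-effect control and ±100 the full control effect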
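Killing of trophozoites was scored by loss of ATP luminescence after a 48 hrs anaerobic exposure to compounds at 37 deg C, using 100 cells per well.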
SW480 rerep: DNA re-replication induction in SW480 cells | SW480 DNA re-replication, Hoechst DNA content imaging, 48 h | Potency, µM (titrated, usually from 46.1 µM), for inactives: at the top dose re-replication activation, actives largely listed as activators | 1.8% of 340,000 active | AID 624297; further: potency means the concentration at half of the fitted maximal effect; % of control where 0% means no effect; nearly all actives have a fitted effect of over 55% in size
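DNA re-replication was detected as more nuclei of elevated Hoechst intensity after 48 hr exposure to compound (23 nL pinned per well of 250 cells).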
IL1B secr inh: blocks inflammasome-driven IL-1 beta release | activity change, % at 57.5 µM | THP-1 LPS/ATP IL-1B secretion, AlphaLISA, 16 h; active compounds read low | 4.7% of 360,000 active; in the data active means activity change below about -50%; inconclusive means mostly about -30% to -49%; further: on the % scale 0 is the no-effect control and ±100 the full control effect
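THP-1 cells pretreated 1 hr with compounds (up to 57.5 uM final), then stimulated with LPS (250 ng/mL final) plus ATP (1.25 mM final); secreted IL-1B measured by AlphaLISA after 16 hr, decreased signal indicating inhibition.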
* = called active by the depositor; u = inconclusive; x = not tested or not shown; [ ] = dose if it differs, or a comment. Unless noted, the call rests on the fitted dose curve; in most records, active means well fitted curve in the direction sought with a large enough effect; inconclusive means small, poorly fitted or top-dose-only effect, or another doubt; inactive means no such curve, though single readings can be large; an effect the other way counts as inactive or inconclusive.

SMILES	Vif-A3G inh	MCF10A rerep	Vif-APOBEC3F blk	Giardia killer	SW480 rerep	IL1B secr inh
O=C1S/C(=C\c2ccc(N3CCOCC3)o2)C(=O)N1c1ccccc1	4.5µM*	u	u	19	18%	-104*
CCCCNc1c(-c2ccc(OC)c(SC3CCCCC3)c2)nc2cc(C)ccn12	-1%	u	u	8	24%	-86*
CN(C)c1ccc(C=O)cc1Cl	-1%	x	x	x	x	x
COc1ccc(CNC(=O)c2cc3c(=O)[nH]c4ccccc4c3n2C)c(OC)c1	1%	x	4%	x	x	x
O=C1CC(c2ccccc2)Cc2[nH]c(=O)c(C(=O)O)cc21 (centres undefined)	2%	x	x	x	x	x
O=C(/C=C/c1ccc(S(=O)(=O)N2CCOCC2)cc1)NC(=S)NCCCn1ccnc1	-14%	u	6%	-9	71%	-75*
CCOCCc1nn2c(=O)cc(COC(=O)c3ccccc3OC)nc2s1	-2%	x	6%	x	x	x
COc1ccc(C(=O)N2CCc3cc(OC)c(OC)cc3C2c2ccc(OC)c(OC)c2)cc1 (centres undefined)	u	u	12%	-4	u	-51*
CC1Cc2ccccc2N1C(=O)/C=C/c1cccc(F)c1 (centres undefined)	4%	-10%	-7%	-10	-3%	-69*
COC(=O)CN=Cc1c(C)[nH]n(-c2ccccc2)c1=O	5%	-3%	2%	1	u	0
O=C(NCC(c1cccs1)N1CCOCC1)c1ccccc1NS(=O)(=O)c1ccc(Cl)c([N+](=O)[O-])c1 (centres undefined)	-23%	15µM*	2%	2	-4%	-10
COc1ccc(/C=C2\SC(N3CCc4ccccc4C3)=NC2=O)cc1	-5%	u	3%	2	-6%	u
O=C(Nc1ccccc1O)c1ccccc1O	3%	19%	-32%	-26	4%	-9
Cc1cccc(-c2nc3c4ccccc4nc(N4CCN(c5cc(C)ccc5C)CC4)n3n2)c1	3%	x	0%	x	x	x
CCc1ccc(NC(=O)N2CCC(c3ccccc3)C2)cc1 (centres undefined)	0%	3%	0%	15	-8%	-59*
COc1ccccc1C(=O)NC(=S)NNC(=O)c1sc2ccccc2c1Cl	-8%	5.2µM*	0%	u	20%	11
COc1cc(Nc2c3c(nc4ccccc24)CCC3)cc(OC)c1OC	u	8.2µM*	-5%	-14	13µM*	6
Cc1ccccc1-n1c2nc(=O)[nH]c(=O)c-2cc2c(Cl)cccc21	-25%	x	-4%	x	x	x
Cc1ccc(-c2nc(Nc3cccc(C)c3)sc2CC(=O)O)cc1	-21%	21µM*	u	-4	u	-7
O=C(/C=C/c1cccc(F)c1)c1ccc(N2CCOCC2)cc1	-22%	u	4%	-15	u	-103*
O=[N+]([O-])c1cnn(-c2nc(-c3ccco3)cc(C(F)(F)F)n2)c1	-5%	15%	3%	10	18µM*	9
COc1cc(/C=C2/SC(=S)N(CC3CCCO3)C2=O)ccc1O (centres undefined)	5%	19%	32µM*	8	1%	-74*
CC1CCCN(CCCNC(=O)c2cc3c(s2)-c2ccccc2OC3)C1 (centres undefined)	0%	u	2%	-20	u	-77*
COc1ccc(CNC(=O)c2c(N)n(CCCN3CCOCC3)c3nc4ccccc4nc23)cc1	-17%	u	-13%	24	2.6µM*	-18
C[C@]1(C(=O)NCCCNc2ncc(C(F)(F)F)cc2Cl)C=C[C@@H](Cc2ccccc2)N1C(=O)c1ccccc1	-8%	u	-7%	10	u	u
SMILES	Vif-A3G inh	MCF10A rerep	Vif-APOBEC3F blk	Giardia killer	SW480 rerep	IL1B secr inh
O=C(Nc1nc(-c2ccccn2)cs1)c1ccco1	0%	u	u	-3	4.1µM*	74
S=C=Nc1ccc(N=C=S)cc1	x	-1%	x	x	-13%	x
O=C(Nc1cccnc1)c1ccc(C(=O)Nc2cccnc2)cc1	-6%	3%	-15%	-4	-6%	0
O=S(=O)(c1ccc(Cl)cc1)N1CCC(O)(CN2CCN(Cc3ccccc3)CC2)CC1	3%	20µM*	-9%	30	0%	-53*
COc1cccc(CN2CCN(Cc3cccc(Oc4ccccc4)c3)CC2)c1OC	0%	15µM*	0%	5	23µM*	-3
Cc1ccc(NC(=O)CN(c2ccc(Cl)cc2)S(=O)(=O)c2cc([N+](=O)[O-])ccc2Cl)cc1	-15%	u	4%	-20	u	-99*
Cc1ccc(OCC(=O)OCc2cc(=O)n3c(C)csc3n2)cc1	-1%	x	1%	x	x	x
Cc1ccc(C(=O)N2CCN(Cc3cc(=O)n4nc(-c5ccccc5)sc4n3)CC2)cc1	5%	x	3%	x	x	x
CC(=O)c1cccc(NC(=O)CSc2ncc3c(n2)-c2cc(Cl)ccc2N(Cc2ccccc2)S3(=O)=O)c1	2%	x	0%	x	x	x
COc1ccc(OC)c(NC(=O)CSC2=Nc3ccccc3C3=NC(CC(=O)NCc4ccc5c(c4)OCO5)C(=O)N23)c1 (centres undefined)	-3%	x	1%	x	x	x
O=C(Nc1ccc(F)c(Cl)c1)C1CCN(S(=O)(=O)c2ccc3c(c2)CCCN3C(=O)C2CCC2)CC1	-8%	x	-1%	x	x	x
O=C(CCC1N=C2c3ccccc3N=C(SCc3ccccc3Cl)N2C1=O)NCCc1ccccc1 (centres undefined)	-1%	x	-9%	x	x	x
NC(=O)NOCc1ccc(Cl)cc1Cl	-2%	-1%	8%	24	-2%	48
CCOC(=O)c1ccc(N2CCCCC2)c(NS(=O)(=O)c2ccc(C)cc2)c1	-24%	21µM*	6%	11	u	60
Cn1sc2ccccc2c1=O	-2%	x	u	x	x	-100*
CC1=C(C(=O)Nc2ccccc2)C(c2ccc(C)cc2)N=C(Nc2nc3ccccc3o2)N1 (centres undefined)	u	u	10µM*	12	u	-12
COc1ccccc1/C=c1/[nH]c(=O)/c(=C\c2ccccc2OC)[nH]c1=O	-4%	x	x	x	x	x
Cc1ccc(-c2csc(N3CCN(CCCn4c(C(F)(F)F)nc5ccccc54)CC3)n2)cc1	-1%	18%	-3%	-2	28%	29
Cc1cc(C)cc(NC(=O)CC(C)n2nc(C)cc2C)c1 (centres undefined)	-4%	x	6%	x	x	x
C=CC[C@@H](CC(=O)N[C@H](CO)Cc1ccccc1)C(=O)N[C@H](COC(=O)[C@@H](CC=C)CC(=O)OC(C)(C)C)Cc1ccccc1	-9%	4%	3%	-19	46%[9.22 µM]	-52*
